Bioassay records (PubChem)
hNpr1 antagonist: human Npr1 receptor antagonism; hit rate 1.6% among 76,000; P16066; AID 1347048; HEK293 hNpr1 GloSensor cGMP, ANP-stimulated luminescence; Potency, µM (top dose mostly 46.3 µM), usual class: inhibitors; calls by dose curve; also: nearly all actives have a fitted effect of over 60% in size
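Compound pre-incubated 30 min at room temperature on GloSensor-loaded HEK293 cells stably carrying hNpr1 and the pGS-40F cGMP biosensor. Stimulation uses hNppA at 0.1 nM final; luminescence is taken at baseline and 20 min post-agonist.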
HEK293 tox: kills HEK 293 cells | HEK 293 viability, ATP luminescence (CellTiter-Glo), 48-72 h | Potency, µM (doses to about 115 µM), hits mostly inhibitors | hit rate 6.6% among 94,000; also: nearly all actives have a fitted effect of over 60% in size
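Cytotoxicity was scored by loss of ATP-coupled luminescence (CellTiter-Glo) in HEK 293 cells. Compound treatment ran 48 or 72 hr at 37 degree Celsius, 5% CO2, 95% humidity.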
GPT2 inh: inhibitors of human GPT2 alanine aminotransferase; Q8TD30; Recombinant GPT2, coupled pyruvate oxidase/HRP Amplex Red fluorescence; Potency, µM (doses to about 57.7 µM), most hits filed as inhibitors; hit rate 0.25% among 100,000; AID 1671188; also: nearly all actives have a fitted effect of over 60% in size
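Fluorescence of coupled pyruvate oxidase/HRP/Amplex Red system (50uM Amplex, 30 min, dark) reports pyruvate formed by GPT2. Enzyme reaction: 10ng/uL GPT2, 2mM L-alanine, 250uM a-KG, 30 min room temperature, pH 7.5; 50uM AOA control.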
NIH3T3 tox: kills NIH 3T3 cells | hit rate 4.3% among 94,000 | Potency, µM (highest dose often 96.7 µM), actives largely listed as inhibitors | NIH 3T3 viability, CellTiter-Glo ATP luminescence, 48-72 h; also: nearly all actives have a fitted effect of over 55% in size
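Cells were seeded at 400 per well, treated with pin-transferred compound, and kept 48 or 72 hr at 37 °C before CellTiter-Glo addition and luminescence imaging of cellular ATP.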
Luciferase inh: Photinus pyralis luciferase inhibition | hit rate 2.5% among 76,000 | purified P. pyralis luciferase, luminescence, biochemical | P08659 | Potency, µM (doses to about 115 µM), hits mostly inhibitors; also: nearly all actives have a fitted effect of over 65% in size
Target sequence (P08659 whole entry, looked up): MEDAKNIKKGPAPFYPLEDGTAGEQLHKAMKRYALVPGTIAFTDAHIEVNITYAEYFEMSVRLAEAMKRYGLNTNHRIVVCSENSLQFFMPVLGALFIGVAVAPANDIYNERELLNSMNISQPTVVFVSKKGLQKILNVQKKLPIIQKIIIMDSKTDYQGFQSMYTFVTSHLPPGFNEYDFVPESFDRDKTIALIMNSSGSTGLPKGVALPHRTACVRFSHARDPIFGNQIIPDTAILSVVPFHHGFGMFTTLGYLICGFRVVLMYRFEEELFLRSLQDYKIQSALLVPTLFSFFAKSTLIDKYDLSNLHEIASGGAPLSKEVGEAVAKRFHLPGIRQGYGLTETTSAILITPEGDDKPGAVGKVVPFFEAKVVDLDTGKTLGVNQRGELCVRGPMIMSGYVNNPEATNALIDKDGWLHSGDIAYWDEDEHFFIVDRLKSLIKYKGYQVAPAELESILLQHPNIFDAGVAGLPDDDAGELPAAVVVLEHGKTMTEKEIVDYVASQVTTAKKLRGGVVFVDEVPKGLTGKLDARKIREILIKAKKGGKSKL
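Purified 10nM P. pyralis luciferase with 10uM D-luciferin and 10uM ATP in 50mM Tris acetate pH 7.5, 10mM Mg acetate, 0.01% Tween-20, 0.05% BSA. qHTS titration; luminescence read by CCD imager.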
Numbers stand for hits; – = inactive; ? = inconclusive; · = no result given. Only some compounds are listed: those with a hit (about 10% of all), similar ones and a draw of the others. Unless noted, calls follow the shape of the dose curve; as a rule, active = well fitted curve in the direction sought with a large enough effect; inconclusive = small, poorly fitted or top-dose-only effect, or another doubt; inactive = no such curve, though single readings can be large; an effect the other way counts as inactive or inconclusive.

SMILES | hNpr1 antagonist | HEK293 tox | GPT2 inh | NIH3T3 tox | Luciferase inh
O=C(C[C@@H]1O[C@H](CNCc2ccc(F)cc2)[C@@H](O)[C@H]1O)NCCN1CCOCC1 | – | – | – | ? | –
Cn1nc(C(=O)N2CCCN(c3cc(-c4ccccc4)[nH]n3)CC2)c2ccccc21 | – | 28.2µM | ? | ? | –
O=C(NC1CCN(c2cc(-c3ccccc3)[nH]n2)CC1)c1ccc2ccccc2n1 | – | 50.1µM | – | 28.2µM | –
Cc1ccc(-c2cccc(CN3CCCC3C(=O)N3CCN(c4ncccn4)CC3)c2)cc1Cl (stereo unspecified) | · | 14µM | · | ? | ·
O=C(c1ccc(C#Cc2cccc(F)c2)cn1)N1CC2CC2C1 (stereo unspecified) | · | · | – | · | ·
CN1C[C@@H](NC(=O)CC(C)(C)CC(=O)O)C[C@H]1c1nc(-c2ccccc2)no1 | – | – | – | – | ?
COc1ccc2[nH]c(C[C@@H]3C[C@@H](C(C)C)[C@H](CN(Cc4ccccn4)Cc4ccccn4)C=C3C)nc2n1 | – | ? | – | ? | –
Cc1ccc(Nc2ccnc(N3CCC(C(=O)NCC4CC4)CC3)n2)cc1 | · | ? | – | 32µM | ·
CN1c2cc(C(=O)Nc3cccc(OC(F)(F)F)c3)ccc2C(=O)N2CCCCC21 (stereo unspecified) | ? | 18µM | – | ? | ?
CC(C)CNC(=O)Cc1c[nH]c2ncc(-c3cnn(C)c3)cc12 | – | – | – | 45µM | –
COc1ccccc1CN1CCNc2cc(Nc3ccccc3)ncc2C1 | – | 35.5µM | – | 35.5µM | ?
COc1ccc(-n2nc(C3CCN(Cc4ccccc4)CC3)[nH]c2=O)cc1 | – | ? | – | ? | –
COCc1cc(=O)n(CC(=O)Nc2ccc(C(C)C)cc2)c(N2CCOCC2)n1 | – | – | – | – | –
CN(c1ccc(Cl)c(Cl)c1)C1CNC1 | · | 112µM | – | 100µM | ·
CN(C)c1cccc(NC(=O)c2ccnc(-c3nnc4ccc(N5CCOCC5)nn34)c2)c1 | – | – | – | ? | –
COc1cccc(Cl)c1-c1nccc2c(=O)cc(N(C)C)oc12 | – | ? | – | 50.1µM | –
COc1cccc(-c2cc(C3CCN(S(=O)(=O)c4ccc(F)cc4F)CC3)[nH]n2)c1 | ? | 25µM | – | ? | –
COc1ccc(-c2cccc(C(=O)N3CCN(C(=O)Cc4ccc(F)cc4)CC3)c2)nn1 | · | – | · | – | ·
CN(Cc1cnccn1)c1ccc(-c2nc(CCCc3ccccc3)no2)cn1 | – | – | – | – | ?
O=C(c1ccccc1Cl)N1CCc2nc(-c3ccc(Cl)cc3)nc(-c3ccccc3)c2C1 | – | 25µM | – | ? | ?
COc1ccccc1N1CCCc2ncc(C(=O)N3CCC[C@@H]3c3ccc(F)cc3)cc21 | – | ? | – | 89µM | –
O=C(NCc1cccnc1)C1CCCCN1Cc1ccc(-c2ccsc2)cc1 (stereo unspecified) | · | ? | – | ? | ·
CCn1cnnc1-c1nn(C)c2c1CN(C(=O)c1n[nH]c3c1CCCCCC3)CC2 | – | – | – | – | –
O=C1CN(Cc2ccc(-c3cnc4c(OCc5ccccc5)nccn34)cc2)CCN1 | ? | ? | – | ? | ?
CC(C)C(=O)N1Cc2ccccc2CC2(CCN(Cc3ccc(O)cc3)CC2)C1 | · | ? | – | ? | ·
SMILES | hNpr1 antagonist | HEK293 tox | GPT2 inh | NIH3T3 tox | Luciferase inh
O=C(Nc1ccc(Cl)cc1)N1CCCC(C(=O)N2CCCC(c3nc4ncccc4[nH]3)C2)C1 (stereo unspecified) | · | ? | – | 22.4µM | ·
COc1nc2nc(CCc3ccccc3)n(C)c2cc1-c1ccnc(C)c1 | – | – | – | ? | –
Cc1ccc(NC(=O)Nc2ccc(C)n(CC(=O)NC3CCCCC3)c2=O)cc1 | ? | ? | – | ? | 0.4µM
COc1ccc(-c2[nH]nc3ncc(-c4ccc(C)cc4)nc23)cc1F | – | 45µM | – | 40µM | –
COCCn1c(=O)c(C(=O)NCc2cccc(OC)c2)nc2cccnc21 | · | – | – | – | ·
O=C(Nc1ccccc1)[C@@H]1OCCN(C2CC2)[C@H]1c1ccccc1 | · | – | – | – | ·
COc1cccc(S(=O)(=O)N2CCC3(CC2)C(OC)CN3c2cccc(F)c2)c1 (stereo unspecified) | – | – | – | – | –
COc1ccccc1-c1cc(NCC2CCOCC2)c2onc(C)c2n1 | – | ? | – | – | –
COc1ccc(OCC2(C)COc3ccc(C(=O)N(C)CCN(C)C)cc3N2)cc1 (stereo unspecified) | – | – | – | ? | –
COc1ccccc1-c1ccc(C(=O)N2CCC(C(=O)NCc3ccc(F)cc3)CC2)cc1 | · | ? | – | ? | ·
Cc1noc(C)c1-c1ncc2c(n1)OCCN(Cc1ccccc1)C2=O | – | – | – | ? | –
CC(C)(Oc1nn(Cc2cccc(Cl)c2)c2ccccc12)C(=O)NC1CCOCC1 | – | 89µM | – | ? | –
O=C(NCC(F)F)C1CCCCN1Cc1ccc(-c2ccsc2)cc1 (stereo unspecified) | · | 40µM | – | ? | ·
O=C(CC(c1cccc([N+](=O)[O-])c1)c1c[nH]c2ccccc12)NCCc1ccccc1 (stereo unspecified) | ? | 32µM | – | 25µM | –
CC(C)C(=O)N1CCc2[nH]nc(C(=O)NCCCc3ccccc3)c2C1 | – | ? | – | ? | –
COc1ccccc1C(=O)NCCn1ccn2nc(-c3ccc(C)c(C)c3)cc2c1=O | – | – | – | – | –
CN1Cc2c(cc(N3CCOCC3)nc2-c2cnn(C)c2)C1=O | – | ? | – | 25µM | –
COc1cccc(-c2cc3c(=O)n(CCNC(=O)c4cc(Cl)ccc4F)ccn3n2)c1 | ? | ? | – | – | –
Cc1ccccc1CN1Cc2nc(-c3cnn(C)c3)ccc2OCC1=O | – | 100µM | – | 31.6µM | –
COc1cccc(-c2ccc(C(=O)N3CCC(C(=O)NCc4cccc(Cl)c4)CC3)cc2)c1 | · | ? | – | ? | ·
Cc1nc2c(c(-c3ccc(O)cc3)n1)CN(C(=O)C1CCCC1)CC2 | – | 40µM | – | ? | –
CC(=O)Nc1ccccc1-c1cn(C)c(=O)n2cc(COc3ccc(Cl)cc3)nc12 | – | ? | – | 100µM | –
CC(=O)N(C)CCc1noc(C2CN(C(=O)COc3ccccc3)C2)n1 | – | – | – | – | –
CCOCCNC(=O)C1CCCN1Cc1ccc(-c2cc(C)cc(C)c2)cc1 (stereo unspecified) | · | 35µM | – | ? | ·
O=C1c2cnc(-c3ccsc3)nc2OCCN1c1cccc(C(F)(F)F)c1 | ? | 100µM | – | 112µM | 63.1µM
Cc1ccc(OCc2nc(C3CN(C(=O)Cc4ccsc4)C3)no2)cc1 | – | 89µM | – | ? | –
Cc1nc(CN2C[C@H](C(=O)NCc3ccc4c(c3)OCO4)C[C@@H]2c2ccc(F)cc2)cs1 | – | ? | ? | ? | –
O=C(Nc1ccc(Cl)cc1F)c1ccccc1O | · | · | – | · | ·
